One may read the inhibition as the relative decrease from the control value, in per cent.

Inhibition data for 46 molecules are collected here from PubChem BioAssay AID1986 (Sanford-Burnham Center for Chemical Genomics, 2009).

Screen size: about 290,000 compounds; about 890 (0.31%) were called active. No stated cut-off is given here; in the data, active means inhibition mostly above about 52% (no sharp cut-off); inactive means mostly below about 76%. The full list was thinned out, with actives kept by preference.

A short description of this assay: cell-free HIV fusion peptide-binding blockers – biochemical, uHTS, fluorescence dequenching, primary screen (AID 1986). As to conditions: 30 min, stronger effect = higher value.
Setting [1] is: measured here: repeat confirmation average inhibition, at 18.6 µM.

Turning to `COc1ccc(CNC(=O)[C@@H](NC(=O)C2CCN(C(=O)[C@@H](N)Cc3ccccc3)CC2)C(C)C)cc1`, the inhibition (at 20 µM) was -1.9% (inactive).

Consider `N#C/C(=C\c1ccc(N2CCOCC2)o1)C(=O)NC1CCCCC1`, for which the inhibition was 66.5% (active) (at 20 µM) and 55.2% under setting [1].

Consider `O=C(Nc1ccncc1)C1CC1c1ccccc1` (stereo not given), for which, where the note is “at 20 µM”, the inhibition is -0.2% (inactive).

Consider `Nc1c(C(=O)Nc2ccccc2)sc2nc3c(c(-c4ccco4)c12)CCC3`, for which, for the setting “at 20 µM”, the inhibition was -1.5% (inactive).

As for `N#Cc1c(N)sc(=S)c2c1CCN(Cc1ccccc1)C2`, the inhibition (at 20 µM) was 86.2% (active).

Take `COc1ccc(-c2cc(C(=O)Nc3ccc(S(=O)(=O)Nc4onc(C)c4C)cc3)c3ccccc3n2)cc1`: the inhibition was 64.1% (inactive) (at 20 µM) and 40.8% under setting [1].

Consider `O=C(c1cccnc1)N1CCN(Cc2ccc3c(c2)OCO3)CC1`, for which the inhibition (at 20 µM) was 2.7% (inactive).

Regarding `O=c1c(/C=N/O)c(Nc2ccccc2)nc2ccccn12`, the inhibition (at 20 µM) is -2.7% (inactive).

In the case of `COc1ccccc1NC(=O)N(Cc1cc2cc(OC)c(OC)cc2[nH]c1=O)CC1CCCO1` (stereo not given), under “at 20 µM”, the inhibition was -1.5% (inactive).

Regarding `CCOC(=O)c1c(CC(C)C)csc1/N=C/C1=C(O)CCCC1=O`, the inhibition (at 20 µM) is 21.5% (inactive).

For the molecule `COc1ccccc1C(=O)NNC(=O)c1ccc2ccccc2c1`, the inhibition (at 20 µM) is 0.5% (inactive).

With `O=C(CCl)Nc1nc(-c2ccco2)c(-c2ccco2)s1`, the inhibition (at 20 µM) was 64.5% (active).

Take `COc1cccc(/C=C2\Oc3cc(OCC(=O)N4Cc5ccccc5C[C@H]4C(=O)O)ccc3C2=O)c1`: the inhibition by setting is: (at 20 µM) 64.4% (inactive); under setting [1], 40.9%.

As to `COC(=O)C1CCCCN1C(=O)c1cccc(OC2CCN(C(=O)C3CC3)CC2)c1` (stereo not given), the inhibition (at 20 µM) was 1.5% (inactive).

As to `CCCC(=O)NC(Nc1ccc(S(=O)(=O)Nc2cc(C)on2)cc1)(C(=O)OCC)C(F)(F)F` (stereo not given), for the setting “at 20 µM”, the inhibition is -1.8% (inactive).

As for `CC(C)Nc1cc(N2CCCC2)ccc1[N+](=O)[O-]`, the inhibition (at 20 µM) is -0.2% (inactive).

Turning to `CCOC(=O)CCSc1nc(C)cc(C(F)(F)F)c1C#N`, the inhibition by setting is: (at 20 µM) 82% (active); under setting [1], 50.9%.

For `O=C1/C(=C/c2ccco2)SC(=S)N1C1CCS(=O)(=O)C1` (stereo not given), under “at 20 µM”, the inhibition was 39.9% (inactive).

As to `COc1cc(/C=C2/C(=N)N3C(=NC2=O)SN=C3S(=O)(=O)C(C)C)ccc1OC(=O)c1ccco1`, under “at 20 µM”, the inhibition was 37.9% (inactive).

On to `N=C1/C(=C\c2coc3ccc(O)cc3c2=O)C(=O)N=C2SC=CN12`, for which the inhibition (at 20 µM) is 150% (inactive).

On to `CCOc1ccc2cc(C(=O)NCc3ccccc3)c(=N)oc2c1`, for which the inhibition (at 20 µM) is 0.1% (inactive).

`C#CCN1C(=O)S/C(=C\c2ccc(-c3ccc(Cl)c(C(=O)O)c3)o2)C1=O`: the inhibition (at 20 µM) is 18.9% (inactive).

For the molecule `O=C1CCN(Cc2ccccc2)CCN1[C@H](CO)c1ccccc1`, for the setting “at 20 µM”, the inhibition was 1.5% (inactive).

`NC(=O)[C@@H]1CC2(CC(c3cccc(NC(=O)[C@@H]4CCC(=O)N4)c3)=NO2)CN1C(=O)Cc1ccc([N+](=O)[O-])cc1` (stereo not given in full): where the note is “at 20 µM”, the inhibition was -1.2% (inactive).

Consider `CN(C)C(=O)c1ccc(-c2cc(C(F)(F)F)nn2C)s1`, for which, for the setting “at 20 µM”, the inhibition is -1.2% (inactive).

On to `O=C(O)c1cccc(S(=O)(=O)N2CCOCC2)c1`, for which the inhibition (at 20 µM) was -1% (inactive).

`CCC1=NN2C(=N)/C(=C/c3ccc(OS(=O)(=O)c4ccc(C)cc4)c(OC)c3)C(=O)N=C2S1`: under “at 20 µM”, the inhibition is 46.6% (inactive).

Regarding `COc1ccc2nc3cc(Cl)ccc3c(C#N)c2c1`, for the setting “at 20 µM”, the inhibition was 3.4% (inactive).

`Cc1ccc(C(=O)NCc2ccc3c(c2)OCO3)c(C)c1`: the inhibition (at 20 µM) is 0.4% (inactive).

As for `O=S(=O)([N-]c1nc2ccccc2nc1-[n+]1ccccc1)c1ccccc1`, under “at 20 µM”, the inhibition was 9.8% (inactive).

On to `CCOC(=O)C(NC(C)=O)(Nc1ccc(S(=O)(=O)Nc2cc(C)on2)cc1)C(F)(F)F` (stereo not given), for which the inhibition (at 20 µM) was 3.7% (inactive).

Consider `COc1ccc(-n2c(O)c(/C=N/NS(=O)(=O)c3ccc(C)cc3)c3ccccc3c2=O)cc1OC`, for which, under “at 20 µM”, the inhibition is 152% (inactive).

As to `Brc1ccc(/C=C/C=N/Nc2nc3ccccc3s2)cc1`, the inhibition (at 20 µM) is -4.3% (inactive).

For the molecule `CCNC(=O)COc1ccc(OCc2ccccc2)cc1`, for the setting “at 20 µM”, the inhibition is 2% (inactive).

As to `COc1ccccc1/C=C1\SC(=S)N(C(C(=O)O)c2ccccc2)C1=O` (stereo not given), the inhibition (at 20 µM) was 30.1% (inactive).

For the molecule `O=C(OCC1O[C@@H](OC(=O)c2cc(O)c(O)c(O)c2)[C@@H](OC(=O)c2cc(O)c(O)c(O)c2)[C@@H](OC(=O)c2cc(O)c(O)c(O)c2)[C@@H]1OC(=O)c1cc(O)c(O)c(O)c1)c1cc(O)c(O)c(O)c1` (stereo not given in full), where the note is “at 20 µM”, the inhibition was 56% (active).

On to `Cc1ccc(-n2cccc2/C=C2/C(=N)N3C(=NC2=O)SN=C3S(C)(=O)=O)cc1`, for which the inhibition (at 20 µM) is 77.1% (active).

Take `Cc1ccc(C)c(N(C(=O)c2csnn2)C(C(=O)NC2CCCCC2)c2ccncc2)c1` (stereo not given): the inhibition (at 20 µM) is -2.4% (inactive).

As to `CC(C)C(=O)NNC(=O)c1csc(-c2cccs2)n1`, the inhibition (at 20 µM) was 0% (inactive).

For `CN1CCN(/N=C/c2ccc(-c3ccccc3)cc2)CC1`, the inhibition (at 20 µM) was 0% (inactive).

In the case of `CCC1=NN2C(=N)/C(=C\c3ccc(SCc4ccco4)o3)C(=O)N=C2S1`, under “at 20 µM”, the inhibition was -2.8% (inactive).

For `CCOCCCNc1nc2c(C)cccn2c(=O)c1/C=C1\SC(=S)N(C(C)CC)C1=O` (stereo not given), the inhibition (at 20 µM) is 94.5% (active).

Turning to `C#CCSc1nc(-c2ccccc2)cc(C(F)(F)F)c1C#N`, where the note is “at 20 µM”, the inhibition was -0.2% (inactive).

As for `C=CCN1C(=O)/C(=C/c2ccc(N(C)C)cc2)S/C1=N\c1nnc(CC)s1`, the inhibition (at 20 µM) was 61.5% (active).

For the molecule `CCOc1ccc(C(=O)NC(=S)Nc2ccccn2)cc1[N+](=O)[O-]`, the inhibition (at 20 µM) was -0.9% (inactive).

With `CCOC(=O)C(NC(=O)CC)(Nc1ccc(S(=O)(=O)Nc2cc(C)on2)cc1)C(F)(F)F` (stereo not given), under “at 20 µM”, the inhibition is 59.8% (active).
